Source: PubChem BioAssay (EPA / NIEHS)
Activity calls are given as the source filed them. How the source made its calls: active means hit-call score of the fitted dose curve at least 0.9, where 1 is the maximum; inactive means score below 0.9.

experiment: ATG_AP_2_CIS: Attagene CIS-FACTORIAL HepG2 Assay for human Activator Protein 2 (AP-2) (AID 2282932); settings: HepG2 AP-2 cis-reporter, Attagene transcription factor profiling; actives raise or lower the signal
Procedure: ATG_CIS is a cell-based, multiplexed-readout assay that uses HepG2, a human liver cell line, with measurements taken at 24 hours after chemical dosing in a 24-well plate.ATG_AP_2_CIS is one of 52 assay component(s) measured or calculated from the ATG_CIS assay. It is designed to make measurements of mRNA induction, a form of inducible reporter, as detected with fluorescence intensity signals by Reverse transcription polymerase chain reaction (RT-PCR) and Capillary electrophoresis technology.Data from the assay component ATG_AP_2_CIS was analyzed into 1 assay endpoint. This assay endpoint, ATG_AP_2_CIS, was analyzed with bidirectional fitting relative to DMSO as the negative control and baseline of activity. Using a type of inducible reporter, measures of mRNA for gain or loss-of-signal activity can be used to understand the reporter gene at the transcription factor-level as they relate to the gene TFAP2A and TFAP2B and TFAP2D. Furthermore, this assay endpoint can be referred to as a primary readout, because this assay has produced multiple assay endpoints where this one serves a reporter gene function. To generalize the intended target to other relatable targets, this assay endpoint is annotated to the dna binding intended target family, where the subfamily is basic helix-turn-helix leucine zipper.
Human liver HepG2 cells are transiently transfected with multiple reporter transcription units (MRTUs) in 6-well plates using FuGene 6 reagent (Roche; 3 ml FuGene/1 mg DNA). The MRTU constructs are regulated by a cis-regulating element (promoter). […] A major difference between the CIS and TRANS system is that in CIS activities of endogenous TFs are measured, whereas the TRANS assay evaluates changes in activities of exogenous, chimeric NR-Gal4 proteins. […] At the end of 24 hour incubation, total RNA was isolated using TriZol reagent (Invitrogen). The isolated RNA is then reverse-transcribed using oligo(dT) primer and Mo-MLV reverse transcriptase (Invitrogen) with DNAse I (Ambion) treatment for 30 min. The one-tenth of the produced cDNA was amplified by PCR using Taq DNA polymerase (Invitrogen) and two reporter sequence-specific primers. The PCR products were fluorescently labeled by primer extension with 6-arboxyfluorescein (6-FAM) 5'-labeled reporter sequence-specific primer (2 min at 95 C, 20 s at 68 C and 10 min at 72 C) and these products were digested with 5U of HpaI (New England Biolabs) for 2h at 37 C. The fragments were purified using Qiaquick PCR columns (Qiagen), analyzed on an ABI 3130xL genetic analyzer (Applied Biosystems) with peak positions identified by using a set of X-rhodamine (ROX)-labeled MapMarker1000 molecular weight standards (BioVentures). The raw capillary electrophoresis data was processed using Attagraph software (Attagene).

SMILES | outcome | AC50
CCCOc1nn(C(=O)NS(=O)(=O)c2ccccc2C(=O)OC)c(=O)n1C | inactive | 
C#CCC1=C(C)C(OC(=O)C2C(C=C(C)C)C2(C)C)CC1=O (stereo not given) |  | 74.9 µM (active)
S=C1NCCN1 | inactive | 
COP(=O)(OC)SCn1c(=O)oc2cc(Cl)cnc21 | inactive | 
CCOP(=S)(OCC)Oc1ccc2c(C)c(Cl)c(=O)oc2c1 | inactive | 
CNC(=O)Oc1cccc2c1OC(C)(C)O2 | inactive | 
COc1cccc(C(=O)NN(C(=O)c2cc(C)cc(C)c2)C(C)(C)C)c1C |  | 13.1 µM (active)
CC(C)[C@H](C(=O)O[C@H](C#N)c1cccc(Oc2ccccc2)c1)c1ccc(Cl)cc1 | inactive | 
CN(C)[C@@H]1C(=O)C(C(N)=O)=C(O)[C@@]2(O)C(=O)C3=C(O)c4c(O)cccc4[C@@](C)(O)[C@H]3[C@H](O)[C@@H]12 | inactive | 
O=C(O)c1cc(Oc2ccc(C(F)(F)F)cc2Cl)ccc1[N+](=O)[O-] | inactive | 
N#CSCSC#N | inactive | 
COP(=O)(OC)OC(Br)C(Cl)(Cl)Br (stereo not given) | inactive | 
O=c1ccc(=O)[nH][nH]1 | inactive | 
COc1ccc(C(=CC(=O)N2CCOCC2)c2ccc(Cl)cc2)cc1OC | inactive | 
CC[C@H](C)[C@H]1O[C@]2(C=C[C@@H]1C)C[C@@H]1C[C@@H](C/C=C(\C)[C@@H](O[C@H]3C[C@H](OC)[C@@H](O[C@H]4C[C@H](OC)[C@@H](NC)[C@H](C)O4)[C@H](C)O3)[C@@H](C)/C=C/C=C3\CO[C@@H]4[C@H](O)C(C)=C[C@@H](C(=O)O1)[C@]34O)O2 | inactive | 
CNc1cnn(-c2cccc(C(F)(F)F)c2)c(=O)c1Cl | inactive | 
CSc1nnc(C(C)(C)C)c(=O)n1N | inactive | 
CC(C)=CC1C(C(=O)OCN2C(=O)C3=C(CCCC3)C2=O)C1(C)C (stereo not given) | inactive | 
COP(=O)(NC(C)=O)SC (stereo not given) | inactive | 
CC1(C(=O)Nc2ccc(O)c(Cl)c2Cl)CCCCC1 | inactive | 

SMILES | outcome | AC50
CCCCOC(=O)[C@@H](C)Oc1ccc(Oc2ccc(C#N)cc2F)cc1 | inactive | 
CCC(=NOC/C=C/Cl)C1=C(O)CC(C2CCOCC2)CC1=O (stereo not given) | inactive | 
CCCCOC(=O)c1ccccc1C(=O)O | inactive | 
Nc1nc(N)nc(NC2CC2)n1 | inactive | 
C#CC(C)(C)NC(=O)c1cc(Cl)cc(Cl)c1 | inactive | 
CN1COCN(Cc2cnc(Cl)s2)C1=N[N+](=O)[O-] | inactive | 
CN(C)C(=O)Nc1cccc(C(F)(F)F)c1 | inactive | 
CN(C)NC(=O)CCC(=O)O | inactive | 
CCOP(=S)(OCC)Oc1ccc([N+](=O)[O-])cc1 | inactive | 
COc1cc(OC)nc(Sc2cccc(Cl)c2C(=O)O)n1 | inactive | 
CCC(=O)Nc1ccc(Cl)c(Cl)c1 | inactive | 
CCCCSP(=O)(SCCCC)SCCCC | inactive | 
CC1=NNC(=O)N(/N=C/c2cccnc2)C1 | inactive | 
CC(C)N(C(=O)SCC(Cl)=C(Cl)Cl)C(C)C | inactive | 
CCc1cccc(CC)c1N(COC)C(=O)CCl | inactive | 
CCCOCC(=Nc1ccc(Cl)cc1C(F)(F)F)n1ccnc1 | inactive | 
CCOP(=S)(OCC)OC(Cl)C(Cl)(Cl)Cl (stereo not given) | inactive | 
CCOP(=O)(OCC)Oc1cc(C)nc(C(C)C)n1 | inactive | 
CSc1nc(NC(C)C)nc(NC(C)C)n1 | inactive | 
CCc1cnc(C2=NC(C)(C(C)C)C(=O)N2)c(C(=O)O)c1 (stereo not given) | inactive | 
